Measured values published in PubChem BioAssay.
Results filed as inconclusive are left out. Activity calls are given as the source filed them.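 The calls were made as follows, unless noted: active = viability at or under a set limit in both replicates, limit being median viability minus 3 SD (cut at about 48% in these data, passing the limit was not always enough); inconclusive = at or under the limit in just one replicate; inactive = at or above the limit in both replicates.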

Key:
[1] = reducers of endogenous Her2 protein level, primary screen, SKBR3 breast tumor cells, AlphaScreen, ATP viability (AID 461;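 active = Her2 level under about 52% in both replicate screens, with viability over 70% of control, limit read from the data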;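 as to Her2 level: lower value means less Her2 protein in the cells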;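 as to viability: percent of carrier control wells set as 100% viability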); details: 18-24 h, measured here: SKBR3 viability, ATP luminescence, at 10 µM
[2] = target: Receptor tyrosine-protein kinase erbB-2 (Homo sapiens) (UniProt P04626); experiment: as above; details: 18-24 h, at 10 µM, stronger effect = lower value
[3] = SK-BR-3 cell growth inhibitors, pilot screen, 24 h, human (AID 572;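 active = viability at or below 10% of carrier control in both of two separate runs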;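 also: compound exposure lasted between 18 and 24 h rather than exactly 24 h; 100% = carrier-treated control wells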); details: SK-BR-3 viability, CellTiter-Glo luminescence, at 10 µM, stronger effect = lower value
[4] = HUVEC growth inhibition – cell-based, human, primary screen (AID 575;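 active = viability at or below 30% in both replicate assays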;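 also: 100% = median of untreated cell wells with 0.1% DMSO on each plate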); details: HUVEC proliferation, CellTiter-Glo luminescence, 72 h; at 10 µM; stronger effect = lower value
[5] = growth inhibitors of H69AR lung tumor, primary screen, human, duplicate replicates (AID 580); details: H69AR lung tumor cells viability, ATP luminescence, 72 h; at 10 µM; stronger effect = lower value;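 also: 100% = mean luminescence of untreated wells and 0% = no signal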
[6] = reversal of MRP1-mediated doxorubicin resistance, pilot screen, H69AR cells, doxorubicin co-treatment (AID 601;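 active = viability loss from added drug above about 55%, and viability with drug at most 40%, in both replicates, limit read from the data, passing the limit was not always enough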); details: CellTiter-Glo, 72 h, at 10 µM; for differential viability (reversal): stronger effect = higher value
[7] = 384-well plate pilot, post-Golgi transport modulator project, inhibition of yeast transport mutant growth (AID 636; in the data active = inhibition above about 31%); details: absorbance 615 nm, about 18 h, stronger effect = higher value
[8] = growth suppression of yeast trafficking mutant, preliminary HTS, modulators of trafficking downstream of Golgi apparatus project, 1536-format plate, OD 615 nm (AID 637; in the data active = inhibition above about 30%); details: yeast transport mutant growth, absorbance 615 nm, 18 h; stronger effect = higher value
[9] = OD615 S. cerevisiae growth inhibition, permissive medium, pilot counter-assay, permissive growth control for S. cerevisiae lifespan shortening project (AID 705;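 active = growth inhibition above 25% in both replicates, a cutoff set 3 SD above the mean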); details: OD615, 24 h, at 10 µM, stronger effect = higher value
[10] = Restrictive medium S. cerevisiae growth inhibition, OD615, pilot screen of yeast lifespan reduction project, restrictive growth control (AID 706;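 active = growth inhibition above a set limit, 3 SD over mean compound inhibition, in both replicates, cut at about 43% in these data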;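 also: modified DeaD lifespan yeast strain shifted to restrictive glucose medium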); details: OD615, 48 h, at 10 µM, stronger effect = higher value
[11] = viability gain of MRP-1-high H69AR cells under doxorubicin, pilot screen, MRP-1 activator project, CellTiter-Glo, duplicate (AID 807;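 active = viability increase at or above a cutoff of the median across tested compounds plus 3 SD, cut at about 8.5% in these data, passing the limit was not always enough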;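 also: compound pretreatment 18-22 h then 72 h combined with doxorubicin; 0% = doxorubicin alone and 100% = vehicle without doxorubicin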); details: H69AR viability with doxorubicin, CellTiter-Glo luminescence; at 10 µM; stronger effect = higher value
[12] = growth suppression of beta-catenin knockout HCT116, pilot screen, human colon tumor cells (AID 823;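 active = cell viability at or below a set limit in both duplicate runs, the limit being the all-compound median minus 4 SD, cut at about 23% in these data, passing the limit was not always enough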;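 also: 0% = wells killed by 20 µM Hyamine and 100% = untreated DMSO cell wells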); details: CellTiter-Glo, 60 h, at 10 µM, stronger effect = lower value
[13] = growth suppression of PTEN-deleted HCT116, pilot screen, cell-based, HCT116 clonal line, CellTiter-Glo (AID 824;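 active = viability at or below 27.92% in each of two runs, the all-compound median minus 4 SD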;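 also: 0% = 20 µM Hyamine control and 100% = vehicle cell control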); details: 60 h, at 10 µM, stronger effect = lower value
[14] = inhibitors of the yeast RAM network, pilot screen, dse1pr::URA3 reporter, 5-FOA selection (AID 869;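 active = inhibition over a set limit, the all-compound mean plus 3 SD, in both replicate runs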;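 also: 0% = DMSO wells with no growth and 100% = 10 µM 1-NA-PP1 with full growth; RAM network block rescues cells from 5-FOA so hits raise OD615 growth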); details: S. cerevisiae dse1pr::URA3 5-FOA growth, OD615, 2 d; at 10 µM; stronger effect = higher value; strain carries analog-sensitive mutant Cbk1 kinase
[15] = RAM signaling pathway blockade in yeast – S. cerevisiae, Pdr1DBD-CYC8 efflux-inhibited sensitized strain, primary screen (AID 1298;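 active = RAM network inhibition above 8.4% in each of two replicates, 3 SD over the compound average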;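 also: 0% = DMSO untreated cells without growth and 100% = 10 µM 1-NA-PP1 full growth; higher means more yeast growth rescued from 5-FOA killing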); details: S. cerevisiae cbk1-as DSE1-URA3 strain, 5-FOA growth OD615, 2 d; at 50 µM; stronger effect = higher value
[16] = H69AR cells + 2 uM doxorubicin, measured here: viability with 2 uM doxorubicin, stronger effect = lower value
[17] = H69AR cells, compound alone cytotoxicity

Receptor tyrosine-protein kinase erbB-2 (Homo sapiens), sequence (P04626 whole entry, looked up): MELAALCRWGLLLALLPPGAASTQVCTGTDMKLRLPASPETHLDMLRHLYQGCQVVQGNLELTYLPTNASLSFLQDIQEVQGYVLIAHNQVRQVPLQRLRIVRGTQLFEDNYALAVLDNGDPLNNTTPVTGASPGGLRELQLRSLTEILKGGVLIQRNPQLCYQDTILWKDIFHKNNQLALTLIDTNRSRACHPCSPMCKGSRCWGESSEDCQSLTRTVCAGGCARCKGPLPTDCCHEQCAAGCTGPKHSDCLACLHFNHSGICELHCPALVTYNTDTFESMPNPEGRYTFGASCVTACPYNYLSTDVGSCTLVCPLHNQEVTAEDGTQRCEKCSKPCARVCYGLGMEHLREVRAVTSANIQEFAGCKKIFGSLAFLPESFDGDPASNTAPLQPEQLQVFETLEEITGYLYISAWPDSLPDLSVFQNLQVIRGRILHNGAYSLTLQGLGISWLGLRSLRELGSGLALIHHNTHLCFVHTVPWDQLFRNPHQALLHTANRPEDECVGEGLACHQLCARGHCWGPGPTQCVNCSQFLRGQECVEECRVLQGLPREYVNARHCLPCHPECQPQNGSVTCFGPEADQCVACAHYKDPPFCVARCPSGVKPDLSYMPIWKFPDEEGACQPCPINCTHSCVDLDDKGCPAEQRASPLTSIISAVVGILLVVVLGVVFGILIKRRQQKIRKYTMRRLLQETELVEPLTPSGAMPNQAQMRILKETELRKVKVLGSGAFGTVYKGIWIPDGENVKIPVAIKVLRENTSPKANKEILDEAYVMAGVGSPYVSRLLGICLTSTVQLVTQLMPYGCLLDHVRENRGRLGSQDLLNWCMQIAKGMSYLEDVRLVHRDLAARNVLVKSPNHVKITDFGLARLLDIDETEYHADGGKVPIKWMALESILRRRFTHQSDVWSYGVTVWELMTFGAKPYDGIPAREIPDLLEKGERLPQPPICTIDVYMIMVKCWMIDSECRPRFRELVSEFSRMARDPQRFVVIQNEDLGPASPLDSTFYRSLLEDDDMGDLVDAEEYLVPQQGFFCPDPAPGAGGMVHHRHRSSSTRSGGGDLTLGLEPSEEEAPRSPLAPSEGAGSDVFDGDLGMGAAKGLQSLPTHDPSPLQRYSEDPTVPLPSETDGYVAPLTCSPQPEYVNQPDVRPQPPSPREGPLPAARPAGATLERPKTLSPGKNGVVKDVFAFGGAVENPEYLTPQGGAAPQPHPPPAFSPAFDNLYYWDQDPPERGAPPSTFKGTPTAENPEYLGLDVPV

CCCCN(C(=O)c1ccc(Cl)cc1)C1CC2CCC(C1)N2C (stereo not drawn)
81.2%: viability [6, 16]
inactive: Her2 level [2] 120% | viability [3] 87.5% | viability [4] 78.2% | viability [5] 85.1% | differential viability (reversal) ([6]; H69AR cells + 2 uM doxorubicin) 3.96% | inhibition [7] -5.6% | inhibition [8] -4% | growth inhibition [9] -9.97% | growth inhibition [10] 1.71% | viability increase [11] -2.41% | viability [12] 85.3% | viability [13] 89.3% | inhibition [14] 1.62% | RAM network inhibition [15] -0.05%
87.5%: viability [1]
85.1%: viability [6, 17]

CCN1C(=O)c2ccccc2S(=O)(=O)c2ccc(C(=O)NCc3cccnc3)cc21
91.6%: viability [6, 16]
91.5%: viability [6, 17]
95.5%: viability [1]
inactive: Her2 level [2] 114% | viability [3] 95.5% | viability [4] 85.6% | viability [5] 91.5% | differential viability (reversal) ([6]; H69AR cells + 2 uM doxorubicin) -0.065% | inhibition [7] 0.93% | inhibition [8] 8.5% | growth inhibition [9] -2.51% | growth inhibition [10] -4.21% | viability increase [11] -2.25% | viability [12] 93.4% | viability [13] 90.4% | inhibition [14] 0.65% | RAM network inhibition [15] 1.98%

CCOc1ccc(C2CC(c3ccccc3C)n3nc(N)nc3N2)cc1 (stereo not drawn)
87.5%: viability [1]
102%: viability [6, 16]
87.9%: viability [6, 17]
inactive: Her2 level [2] 93.5% | viability [3] 87.5% | viability [4] 87.9% | viability [5] 87.9% | differential viability (reversal) ([6]; H69AR cells + 2 uM doxorubicin) -14.3% | inhibition [7] -2.82% | inhibition [8] -3% | growth inhibition [9] -4.05% | growth inhibition [10] 0.985% | viability increase [11] -1.27% | viability [12] 93.8% | viability [13] 83.3% | inhibition [14] 1.23% | RAM network inhibition [15] 5.2%

CCOc1ccc2nc(N3CCC(C(=O)N4CCN(C5CCCCC5)CC4)CC3)sc2c1
87.2%: viability [6, 16]
83%: viability [1]
95.7%: viability [6, 17]
inactive: Her2 level [2] 83.5% | viability [3] 83% | viability [4] 98.6% | viability [5] 95.7% | differential viability (reversal) ([6]; H69AR cells + 2 uM doxorubicin) 8.46% | inhibition [7] -1.33% | inhibition [8] -4.1% | growth inhibition [9] -0.545% | growth inhibition [10] 8.85% | viability increase [11] -3.43% | viability [12] 55.6% | viability [13] 70.3% | inhibition [14] 1.22% | RAM network inhibition [15] 0.6%

COc1cccc2cc(C(=O)OC3CCN(C)CC3)c(=O)oc12
inactive: Her2 level [2] 103% | viability [3] 96% | viability [4] 94.7% | viability [5] 105% | differential viability (reversal) ([6]; H69AR cells + 2 uM doxorubicin) 18.2% | inhibition [7] -3.08% | inhibition [8] 0.67% | growth inhibition [9] -7.33% | growth inhibition [10] -8.68% | viability increase [11] -3.68% | viability [12] 104% | viability [13] 107% | inhibition [14] -0.245% | RAM network inhibition [15] 2.9%
96%: viability [1]
105%: viability [6, 17]
86.5%: viability [6, 16]

COc1cc(NC(=O)CC(C)C)ccc1NC(=O)c1ccco1
93.1%: viability [6, 16]
inactive: Her2 level [2] 93% | viability [3] 94.5% | viability [4] 103% | viability [5] 109% | differential viability (reversal) ([6]; H69AR cells + 2 uM doxorubicin) 15.9% | inhibition [7] -3.92% | inhibition [8] -9.68% | growth inhibition [9] -3.81% | growth inhibition [10] -1.97% | viability increase [11] -0.27% | viability [12] 100% | viability [13] 96.2% | inhibition [14] 0.825% | RAM network inhibition [15] 0.51%
94.5%: viability [1]
109%: viability [6, 17]

O=C1c2ccccc2C(Nc2ccc(-c3nc4ccccc4[nH]3)cc2)N1Cc1ccco1 (stereo not drawn)
90.5%: viability [1]
inactive: Her2 level [2] 102% | viability [3] 90.5% | viability [4] 65.9% | viability [5] 83.1% | differential viability (reversal) ([6]; H69AR cells + 2 uM doxorubicin) 15% | inhibition [7] 0.4% | inhibition [8] 0.5% | growth inhibition [9] -0.49% | growth inhibition [10] 4.04% | viability increase [11] -5.99% | viability [12] 59.2% | viability [13] 62.1% | inhibition [14] 2.23% | RAM network inhibition [15] 2.26%
83.1%: viability [6, 17]
68.1%: viability [6, 16]

CCOc1ccc(N2C(=O)CC(N3CC(C)OC(C)C3)C2=O)cc1 (stereo not drawn)
inactive: Her2 level [2] 93% | viability [3] 97% | viability [4] 100% | viability [5] 89.2% | differential viability (reversal) ([6]; H69AR cells + 2 uM doxorubicin) -2.21% | inhibition [7] -3.72% | inhibition [8] 1.33% | growth inhibition [9] -17.2% | growth inhibition [10] -10.4% | viability increase [11] -1.01% | viability [12] 105% | viability [13] 98.8% | inhibition [14] 1.47% | RAM network inhibition [15] 2.33%
91.4%: viability [6, 16]
97%: viability [1]
89.2%: viability [6, 17]

Cn1cccc1Cc1nnc(SCC(=O)NCc2ccc(F)cc2)n1-c1ccc(F)cc1
89%: viability [6, 17]
93%: viability [6, 16]
94.5%: viability [1]
inactive: Her2 level [2] 108% | viability [3] 94.5% | viability [4] 80.9% | viability [5] 89% | differential viability (reversal) ([6]; H69AR cells + 2 uM doxorubicin) -4% | inhibition [7] -1.07% | inhibition [8] 13.3% | growth inhibition [9] -3.33% | growth inhibition [10] 8.56% | viability increase [11] -0.43% | viability [12] 97.6% | viability [13] 93.4% | inhibition [14] 2.13% | RAM network inhibition [15] 6.3%
